“And” between values parts separate entries of the source, which are not always exact repeats. Equal values may be shown once. Inconclusive results are not listed. For part of these data: Results with a measured potency or affinity are listed apart. The source made the active and inactive calls. Starred links: 1 amine or outer side, 2 acyl side, 3 side chain; linkers in the order of their positions; H or OH if unused. Positions of bridges follow the written chain, without caps; N, C: chain ends. Non-standard residues stand in square brackets, D forms with d. Residues, ends and D or L forms follow the SMILES beside them. ξ: configuration not given here. *: point of attachment. ΔAla(3-NHCONH2) = NC(=O)NC=C(N)C(=O)O; X1 = NC1=NCCC(C(N[*:1])C(=O)[*:2])N1; ξβ3hOrn = NCCCC(N)CC(=O)*; Dap = NC[CH](N)C(=O)O
Tests used:
[1] = Ebola virus entry assay, green fluorescence channel
[2] = Ebola virus entry assay, blue channel fluorescence
[3] = Ebola virus entry assay, green fluorescence channel; remark: listed apart in the source
[4] = Ebola virus entry assay, ratio channel readout
[5] = Ebola virus entry assay, green channel fluorescence
[6] = Ebola virus entry assay, blue channel fluorescence; remark: listed apart in the source
[7] = Ebola virus entry assay, reporter ratio channel; AC50: Channel type: primary unless noted; outcome: Channel type: primary unless noted
[8] = Ebola virus entry assay, blue channel (ratio component)
[9] = Ebola virus entry reporter assay, green channel fluorescence
[10] = Ebola virus entry cell assay, ratio channel
[11] = qHTS assay for measurement of the activity of small molecule inhibitors on Zika virus induced Caspase-3 activity in human astrocytoma cells (AID 1224859; active means well fitted inhibition curve with a large enough effect;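 further: plate controls were ZIKV-infected untreated cells for no effect and uninfected cells for full effect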); conditions: SNB-19 ZIKV-induced caspase-3/7, luminescence, 6 h; series mostly up to 45.7 µM
Summary of the method: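 A cell-based luminescent caspase-3/7 assay used SNB-19 cells infected with ZIKV (2 FFU/cell) for 6 h following 1 h compound pretreatment.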

[12] = Ebola virus entry assay, blue channel fluorescence; remark: listed apart in the source
[13] = Ebola virus entry assay, ratio channel
[14] = qHTS assay for measurement of the activity of small molecule inhibitors on Zika virus induced Caspase-3 activity in human iPSC derived neural progenitor cells (hNPCs) (AID 1224857; active means well fitted inhibition curve with a large enough effect; further: % of control where 0% means no effect; nearly all actives have a fitted effect of over 65% in size); conditions: hNPCs ZIKV-induced caspase-3/7, Caspase-Glo luminescence, 6 h; series mostly up to 45.7 µM
Summary of the method: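 In medium with heparin 2 ug/ml and cyclopamine 2 uM, hNPCs (350 cells/well) received compound for one hour and then Zika virus at 2 FFU/cell; caspase activity was measured by Caspase-Glo 3/7 luminescence 6 h post-infection.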
Wherever efficacy is given: 0% is about no effect.

CCCCS(=O)(=O)N[C@@H](Cc1ccc(OCCCCC2CCNCC2)cc1)C(=O)O
inactive: efficacy [1] 9.81% | outcome [2] | outcome [3] | outcome [4] | outcome [5] | outcome [6] | outcome [7] | outcome [8] | outcome [9] | outcome [10]

NCC(CC(=O)O)c1ccc(Cl)cc1 (stereo not drawn)
inactive: efficacy [1] -35.7% | outcome [2] | outcome [3] | outcome [4] | outcome [6] | outcome [7] | outcome [8] | outcome [9] | outcome [10] | outcome [11]

C1N2CN3CN1CN(C2)C3
inactive: efficacy [1] 14.5% | outcome [2] | outcome [3] | outcome [4] | outcome [5] | outcome [6] | outcome [7] | outcome [8] | outcome [9] | outcome [10]

COc1cc(Cc2cnc(N)nc2N)cc(OC)c1OC
inactive: efficacy [1] -22.6% | outcome [2] | outcome [3] | outcome [4] | outcome [5] | outcome [6] | outcome [7] | outcome [8] | outcome [9] | outcome [10]

CC(C(=O)O)c1cccc(C(=O)c2ccccc2)c1 (stereo not drawn)
inactive: efficacy [1] 11.5% | outcome [2] | outcome [3] | outcome [12] | outcome [5] | outcome [6] | outcome [7] | outcome [8] | outcome [10]

NCCCC(N)CC(=O)NCC1NC(=O)C(CO)NC(=O)C(N)CNC(=O)C(C2CCN=C(N)N2)NC(=O)C(=CNC(N)=O)NC1=O (stereo not drawn) (H-[Dap]S[Dap](ξβ3hOrn)[ΔAla(3-NHCONH2)][X1]; lactam 1-C; configuration not given here)
inactive: efficacy [1] 13% | outcome [2] | outcome [3] | outcome [4] | outcome [5] | outcome [6] | outcome [7] | outcome [8] | outcome [9] | outcome [10]

COc1ccccc1OCC(O)COC(N)=O (stereo not drawn)
inactive: efficacy [1] -13% | outcome [2] | outcome [3] | outcome [4] | outcome [5] | outcome [6] | outcome [7] | outcome [8] | outcome [10]

Cc1cn[nH]c1
inactive: efficacy [1] -9.66% | outcome [2] | outcome [3] | outcome [4] | outcome [6] | outcome [7] | outcome [8] | outcome [9] | outcome [10]

Cc1cccc(Nc2ccncc2S(=O)(=O)NC(=O)NC(C)C)c1
inactive: efficacy [1] -34.9% | outcome [2] | outcome [3] | outcome [4] | outcome [5] | outcome [6] | outcome [7] | outcome [8] | outcome [10]

CC1Cc2ccccc2N1NC(=O)c1ccc(Cl)c(S(N)(=O)=O)c1 (stereo not drawn)
inactive: efficacy [1] 11.5% | outcome [2] | outcome [3] | outcome [4] | outcome [5] | outcome [6] | outcome [7] | outcome [8] | outcome [10]

CCCN(CCC)CCc1cccc2c1CC(=O)N2
inactive: efficacy [1] 29.5% | outcome [2] | outcome [3] | outcome [4] | outcome [5] | outcome [6] | outcome [7] | outcome [8] | outcome [10]

NC(=O)N1c2ccccc2CC(=O)c2ccccc21
inactive: efficacy [1] -11.2% | outcome [2] | outcome [3] | outcome [12] | outcome [5] | outcome [6] | outcome [7] | outcome [8] | outcome [9] | outcome [10]

CCCNC(=O)NS(=O)(=O)c1ccc(Cl)cc1
inactive: efficacy [1] -18.6% | outcome [2] | outcome [3] | outcome [4] | outcome [5] | outcome [6] | outcome [7] | outcome [8] | outcome [9] | outcome [10]

CCOC(=O)c1ncn2c1CN(C)C(=O)c1cc(F)ccc1-2
inactive: efficacy [1] -22.5% | outcome [2] | outcome [3] | outcome [12] | outcome [13] | outcome [5] | outcome [6] | outcome [7] | outcome [8] | outcome [9] | outcome [10]

Nc1[nH]c(=O)ncc1F
inactive: efficacy [1] 14.3% | outcome [2] | outcome [3] | outcome [4] | outcome [5] | outcome [6] | outcome [7] | outcome [8] | outcome [9] | outcome [10]

NS(=O)(=O)c1cc2c(cc1Cl)NC=NS2(=O)=O
inactive: efficacy [1] -8.1% | outcome [2] | outcome [3] | outcome [12] | outcome [5] | outcome [6] | outcome [7] | outcome [8] | outcome [10]

C[C@]12CC[C@H]3[C@@H](CCC4=CC(=O)CC[C@@H]43)[C@@H]1CC[C@@H]2OC(=O)CCc1ccccc1
inactive: efficacy [1] -39.3% | outcome [2] | outcome [3] | outcome [4] | outcome [5] | outcome [7] | outcome [8] | outcome [9] | outcome [10] | Potency [14] | outcome [11]

CC(C)(C)C(=O)OCOP(=O)(COCCn1cnc2c(N)ncnc21)OCOC(=O)C(C)(C)C
inactive: efficacy [1] -17.9% | outcome [2] | outcome [3] | outcome [4] | outcome [5] | outcome [6] | outcome [7] | outcome [8] | outcome [9] | outcome [10]

O=C1CCc2ccc(OCCCCN3CCN(c4cccc(Cl)c4Cl)CC3)cc2N1
active: AC50 [10] 14.1 µM
inactive: efficacy [1] -27% | outcome [2] | outcome [3] | outcome [4] | outcome [5] | outcome [7] | outcome [8]

C[C@@H](O)[C@H]1C(=O)N2C(C(=O)O)=C(S[C@@H]3CN[C@H](C(=O)N(C)C)C3)[C@H](C)[C@H]12
inactive: efficacy [1] 17.9% | outcome [2] | outcome [3] | outcome [4] | outcome [5] | outcome [6] | outcome [7] | outcome [8] | outcome [9] | outcome [10]

CC(C)c1nc(CN(C)C(=O)N[C@H](C(=O)N[C@@H](Cc2ccccc2)C[C@H](O)[C@H](Cc2ccccc2)NC(=O)OCc2cncs2)C(C)C)cs1
inactive: efficacy [1] 31.8% | outcome [3] | outcome [4] | outcome [12] | outcome [6] | outcome [8] | outcome [9] | outcome [10]
active: AC50 [13] 22.4 µM | AC50 [7] 22.4 µM

CC/C=C(\C(=O)N[C@@H]1C(=O)N2C(C(=O)OCOC(=O)C(C)(C)C)=C(COC(N)=O)CS[C@H]12)c1csc(N)n1
inactive: efficacy [1] 11.1% and -32.9% | outcome [12] | outcome [13] | outcome [5] | outcome [7] | outcome [8]

Cc1ccccc1C(=O)Nc1ccc(C(=O)N2CCCC(O)c3cc(Cl)ccc32)c(C)c1 (stereo not drawn)
inactive: efficacy [1] 54.1% | outcome [2] | outcome [4] | outcome [9] | outcome [10]
active: AC50 [12] 25.1 µM | AC50 [13] 25.1 µM | AC50 [7] 25.1 µM

Cc1ccc2c(n1)Oc1ccc(C(C)C(=O)OCC(=O)N(C)C)cc1C2 (stereo not drawn)
inactive: efficacy [1] -14% and -11.2% | outcome [12] | outcome [13] | outcome [5] | outcome [7]

Cc1ccc(S(=O)(=O)NC(=O)NN2CCCCCC2)cc1
inactive: efficacy [1] -42.6% | outcome [3] | outcome [4] | outcome [13] | outcome [5] | outcome [7] | outcome [8] | outcome [10]

CC(C)OC(=O)C(C)(C)Oc1ccc(C(=O)c2ccc(Cl)cc2)cc1
inactive: efficacy [1] 75.8% | outcome [3] | outcome [4] | outcome [12] | outcome [13] | outcome [7] | outcome [8] | outcome [9] | outcome [10]

CCOC(=O)[C@H](CCc1ccccc1)N[C@@H](C)C(=O)N1[C@H](C(=O)O)C[C@@H]2CCC[C@@H]21
inactive: efficacy [1] -29.2% | outcome [2] | outcome [4] | outcome [13] | outcome [5] | outcome [6] | outcome [7] | outcome [8] | outcome [9] | outcome [10]

CNCCC(Oc1ccc(C(F)(F)F)cc1)c1ccccc1 (stereo not drawn)
active: AC50 [2] 14.1 µM | AC50 [12] 8.91 µM | AC50 [13] 3.55 µM | AC50 [7] 3.55 µM | AC50 [10] 12.6 µM
inactive: efficacy [1] -180% | outcome [4]

CC1(C)NC(=O)N(c2ccc([N+](=O)[O-])c(C(F)(F)F)c2)C1=O
inactive: efficacy [1] 16.8% | outcome [3] | outcome [4] | outcome [5] | outcome [6] | outcome [7] | outcome [8] | outcome [9] | outcome [10]

Cc1nc(N)nc(N)c1-c1ccc(Cl)c(Cl)c1
active: AC50 [12] 12.6 µM | AC50 [13] 28.2 µM | AC50 [7] 28.2 µM
inactive: efficacy [1] -23% | outcome [5]

COc1ccc(OC)c(C(O)CNC(=O)CN)c1 (stereo not drawn)
inactive: efficacy [1] 13.6% | outcome [2] | outcome [4] | outcome [12] | outcome [5] | outcome [6] | outcome [7] | outcome [8] | outcome [10]

CC(C)NCC(O)COc1cccc2[nH]ccc12 (stereo not drawn)
active: AC50 [12] 39.8 µM | AC50 [7] 39.8 µM
inactive: efficacy [1] -19.5% | outcome [2] | outcome [4] | outcome [13] | outcome [5] | outcome [6] | outcome [10]

CC(C)Oc1ccc2c(=O)c(-c3ccccc3)coc2c1
inactive: efficacy [1] 27.1% and 23.5% | outcome [12] | outcome [13] | outcome [5] | outcome [7] | outcome [8]

C[C@@H]1CC(=O)NN=C1c1ccc(NN=C(C#N)C#N)cc1
inactive: efficacy [1] -24% and 20% | outcome [12] | outcome [13] | outcome [5] | outcome [7] | outcome [8]

CN[C@H]1CC[C@@H](c2ccc(Cl)c(Cl)c2)c2ccccc21
active: AC50 [12] 2 µM | AC50 [13] 1.58 µM | AC50 [7] 1.58 µM
inactive: efficacy [1] -213% | outcome [3]

O=C1CCC(N2C(=O)c3ccccc3C2=O)C(=O)N1 (stereo not drawn)
inactive: efficacy [1] -16.4% | outcome [3] | outcome [4] | outcome [12] | outcome [13] | outcome [5] | outcome [6] | outcome [7] | outcome [8] | outcome [9] | outcome [10]

COC(=O)C1=C(C)NC(C)=C(C(=O)OC(C)C)C1c1cccc2nonc12 (stereo not drawn)
inactive: efficacy [1] -20.5% | outcome [3] | outcome [4] | outcome [13] | outcome [5] | outcome [6] | outcome [7] | outcome [8] | outcome [9] | outcome [10]

CCOC(=O)[C@H](CCc1ccccc1)N[C@@H](C)C(=O)N1Cc2ccccc2C[C@H]1C(=O)O
inactive: efficacy [1] 30.9% | outcome [3] | outcome [4] | outcome [13] | outcome [5] | outcome [6] | outcome [7] | outcome [8] | outcome [9] | outcome [10]

NC(=O)N/N=C/c1ccc([N+](=O)[O-])o1
inactive: efficacy [1] 31.4% | outcome [12] | outcome [13] | outcome [5] | outcome [7] | outcome [8]

NC(=O)c1cn(Cc2c(F)cccc2F)nn1
inactive: efficacy [1] -11.2% | outcome [2] | outcome [4] | outcome [12] | outcome [5] | outcome [6] | outcome [7] | outcome [8] | outcome [9] | outcome [10]

CC[C@@H](CO)NC(=O)[C@@H]1C=C2c3cccc4c3c(cn4C)C[C@H]2N(C)C1
inactive: efficacy [1] 9.51% | outcome [2] | outcome [4] | outcome [13] | outcome [5] | outcome [6] | outcome [7] | outcome [10]

CCN(CC)C(=S)SSC(=S)N(CC)CC
active: AC50 [12] 7.08 µM | AC50 [13] 7.94 µM and 22.4 µM | AC50 [7] 7.94 µM and 22.4 µM
inactive: efficacy [1] -47.8% | outcome [3] | outcome [4] | outcome [10]

Cc1[nH]cnc1CN1CCc2c(c3ccccc3n2C)C1=O
inactive: efficacy [1] -10.6% | outcome [2] | outcome [4] | outcome [12] | outcome [13] | outcome [5] | outcome [6] | outcome [7] | outcome [8] | outcome [9] | outcome [10]

From PubChem BioAssay (NCATS)
